Assay outcomes as filed in PubChem.
KDM5B inhibitor: Primary screen for KDM5B Histone Demethylases FDH-coupled qHTS; KDM5B demethylase, FDH-coupled NADH fluorescence (FDH is formaldehyde dehydrogenase); Potency, µM (series often up to 57.7 µM), actives largely listed as inhibitors; hit rate 2.6% among 220,000; AID 1347165, 2019; active = well fitted inhibition curve with a large enough effect; also: 0% is about no effect; nearly all actives have a fitted effect of over 70% in size
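KDM5BΔAP (200 nM final) in 50 mM HEPES pH 7.5, 0.01% Tween-20 was preincubated 10 min at RT with compound over a concentration range. Substrate mix (H3K4me3 12.5 µM, α-KG 25 µM, Fe²⁺, ascorbate, NAD⁺, FDH) was added, and NADH fluorescence change over 30 min gave dose-response curves.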
* = called active by the depositor; i = inactive. Only a selection was taken, and hits are over-represented in it overall. Potency is read from the fitted curve at half-maximal effect.

SMILES	KDM5B inhibitor
COc1cccc(C(=O)N2CCC3(CC2)NC(=O)N(Cc2ccccc2)C3=O)c1	i
CC(C)(C)c1ccc(C2CC2C(=O)N/N=C/c2ccc(Cl)cc2)cc1 (centres undefined)	i
N#CC(C#N)=Cc1cc(-c2ccccc2)n(-c2ccccc2)c1-c1ccccc1	i
COc1ccc(-c2onc(C)c2C(=O)N[C@@H](C)c2ccc(OC)cc2)cc1	i
COc1ccccc1OCCNC(=O)CCC[C@@H]1[C@H]2CCCN3CCC[C@@H](CN1C(C)=O)[C@@H]23	i
CN(C)[S+](=O)([O-])c1ccc2c(c1)OCCN(Cc1ccccc1Cl)C2	i
CC(Cc1ccc(Br)cc1)NC(=O)C1CCCC1 (centres undefined)	i
O=C(O)c1nccnc1C(=O)Nc1ccc(Cl)cc1Cl	i
CC1(C)Cc2c(sc(NC(=O)C(=O)NCc3cccnc3)c2C#N)CO1	i
CCOc1cc(/C=C/C(=O)c2ccc(OC)c(Br)c2)ccc1OC	i
Cc1ccc(NC(=O)CCc2ccc(C)s2)c(C)c1	i
CC(=O)NCc1ccc(S(=O)(=O)N2CCN(c3ccccn3)CC2)cc1	i
CCc1nc2nccc(-c3ccc(OC)cc3)n2n1	22µM*
COc1ccc(OCC2(C)COc3ccc(C(=O)N4C[C@@H](C)O[C@@H](C)C4)cc3N2)cc1 (some centres undefined)	i
COc1ccc2cc(C(=O)NCc3ccc(C(=O)N4CCN(C)CC4)cc3)[nH]c2c1	i
CCCNC(=O)COC(=O)c1ccc2nc(C)c(C)nc2c1	i
Cc1ccc(N=C2NN=C(c3c[nH]c(C(=O)N4CCCC4)c3)CS2)c(C)c1	i
CC(C)COc1ccc(C2CC(=O)Nc3c(-c4ccccc4)csc32)cc1 (centres undefined)	i
CC(C)c1nc(CNC(=O)c2ccc(N3CCCC(C(N)=O)C3)nc2)no1 (centres undefined)	i
COc1ccc(OC)c(C(=O)Oc2cc(Cl)ccc2Cl)c1	i
COC(=O)N1CCCC2(C1)C(=NC1CCCCC1)NC(=O)N2c1cccnc1 (centres undefined)	i
CC(NC(=O)c1cccc(S(=O)(=O)Nc2ccc(F)cc2)c1)c1ccccc1 (centres undefined)	i
O=C1Cc2c(-c3cccc(O)c3)n[nH]c2CN1CC1CC1	i
Cc1cccc(C(=O)Nc2ccc3nc(SCc4ccc(I)cc4)sc3c2)c1	i
N#Cc1nc(-c2cccc3ccccc23)oc1NCc1ccc2c(c1)OCO2	i
SMILES	KDM5B inhibitor
COc1ccc(OC)c(CN2CCC(Cc3ccccc3)CC2)c1	i
CCOc1cccc(CN2CCC3(Cc4ccccc4CNC3=O)C2)c1 (centres undefined)	i
COC(=O)[C@@H]1Cc2c([nH]c3ccccc23)[C@H]2C[C@H](NCCNC(C)=O)C[C@@H](c3ccccc3)N21	28µM*
CCCOc1ccc(NC(=O)c2cccc(Cl)c2)c2cccnc12	i
N#Cc1cccc(N2CCC3(CCC(=O)N(CC4CCCO4)C3)CC2)n1 (centres undefined)	25µM*
CCC1Oc2ccc(NC(=O)c3ccccc3Cl)cc2CN(Cc2ccccc2F)C1=O (centres undefined)	i
Cc1nc2cc(F)ccc2cc1C(=O)N1CCCC(C)CC1 (centres undefined)	i
O=C(NCc1ccc(Cl)nc1)c1ccn2nccc2c1	i
Cc1cc(C)n(CCC(=O)N2CCCC(c3nnnn3C)C2)n1 (centres undefined)	25µM*
Cc1cccc(-c2cc(=O)c3cc(NC(=O)c4ccccc4C)ccc3o2)c1	i
CC(=O)NNC(=S)NC1CCCC1	i
O=C(NCc1c[nH]c2ncccc12)c1ccc(C(F)(F)F)cc1	i
COc1cccc(-n2ccn(Cc3c(F)cccc3Cl)c(=O)c2=O)c1	i
O=c1c2ccsc2ncn1Cc1coc(-c2ccccc2Cl)n1	i
NC(=O)c1ccc(NC(=O)C2=C(c3ccccc3)SCCO2)cc1	i
C=CCc1cc(/C=C2\NC(=O)NC2=O)cc(OCC)c1OCc1ccc(F)cc1	i
COc1cccc(CCNC(=O)c2c(C)noc2-c2ccc(OC(F)(F)F)cc2)c1	i
COc1ccc(NC(=O)c2ccc3c(c2)N(C(=O)c2ccc(F)cc2)CC3)cc1	i
O=C1NCCCCCCN(Cc2ccccc2)[C@H]2CCC[C@@H]12	8.9µM*
N#Cc1nc(COc2ccc(Cl)cc2)oc1NCc1ccc(F)cc1	i
CCOc1ccccc1CNC(=O)c1noc(-c2ccc3c(c2)OCO3)n1	32µM*
O=C(c1ccoc1)N1CCC(Nc2cccn3ncnc23)CC1	13µM*
NC(=O)Cc1c[nH]c2ncc(-c3cccc(CO)c3)cc12	32µM*
C=CCNC(=O)c1ccc(CNC(N)=O)cc1	i
COc1ccc(Cl)cc1NC(=O)CC1CCCN(c2cnn(C)c(=O)c2)C1 (centres undefined)	i
SMILES	KDM5B inhibitor
COC(=O)c1ccc(NC(=O)C2CCN(C(=O)c3ccc(F)cc3)CC2)cc1	i
CC(Cl)C(=O)NC(=O)Nc1ccccc1 (centres undefined)	i
CCc1ccccc1NC(=O)c1ccc2ccccc2n1	i
COC(=O)C1CCN(Cc2cc(=O)oc3cc(C)c(Cl)c(C)c23)CC1	i
Cc1cccc(C(=O)NC(C)c2ccc(OC(F)F)cc2)n1 (centres undefined)	i
Cc1ccc2c(C(=O)O)cc(-c3ccncc3)nc2c1C	i
COc1cccc(CN2CCNc3cnc(Nc4ccccc4)cc3C2)c1	35µM*
COc1ccc(-c2cc(C(=O)NCC(C)C)c3c(C4CCCN4)nn(C)c3n2)cc1 (centres undefined)	50µM*
COc1ccc(OC2CN(Cc3cccnc3)C2)cc1	i
C(=N\Nc1nccc(-c2cccnc2)n1)/c1ccccc1	i
Cn1ccnc1C(O)c1cc2n(n1)CCN(C/C=C/c1ccccc1)C2 (centres undefined)	i
Cc1nc(N2CCC(C(=O)NCc3ccc4c(c3)OCO4)CC2)cc(C(F)(F)F)n1	i
Cc1cccc(CN2CCN(C(=O)c3n[nH]c(=O)c4ccccc34)CC2)c1	i
Cc1ccc(C2(O)CCN(c3ncccc3C(F)(F)F)CC2)nc1	i
Cc1cccc(N2NC3(CCCC(C)C3)NC2=S)c1C (centres undefined)	i
O=C(COC(=O)c1c[nH]c2ccccc12)NC(c1ccccc1)c1ccccc1	i
Cc1cccnc1NC(=O)C1CC(=O)N(Cc2ccc(F)cc2)C1 (centres undefined)	i
COCCNC(=O)c1cc(C)nc2onc(C3CCCNC3)c12 (centres undefined)	i
Nc1nc(Nc2ccc(Cl)c(Cl)c2)nc(-c2cc3ccccc3o2)n1	i
Cc1ccc(C)c(C(=O)N[C@@H]2CN(c3ncccn3)C[C@H]2CN(C)C)c1	22µM*
O=C1CCN(Cc2ccc(F)cc2F)CCOCCN1	i
O=C(CCc1ncc(-c2ccc(F)cc2F)o1)Nc1cccc(C(=O)NC2CC2)c1	i
COc1cccc(-c2cc3c(ccn3CC3CCN(C)CC3)c(N3CCOCC3)n2)c1	i
CC(C)NC(=O)CN(C)CC(O)COc1cc(Cl)ccc1Cl (centres undefined)	i
CC(=O)Nc1cccc(-c2nc(-c3c(C)noc3C)cc3cc(C)oc23)c1	35µM*
CCc1n[nH]c(CC2CCN(C(=O)c3ccccc3)CC2)n1	22µM*
CCC(C(=O)NCc1nnc2c(-c3nc(C4CC4)no3)cccn12)c1ccccc1 (centres undefined)	32µM*
C1=C(c2cc(-c3cccc4cn[nH]c34)cn3cncc23)CCOC1	32µM*
CN1Cc2nc(-c3cc(F)cc(F)c3)ccc2OCC1=O	i
